# Test results: PubChem BioAssay AID1942 (Johns Hopkins Ion Channel Center, 2009)
# Among all 2,400 compounds or so, about 580 (24%) were called active.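 How the source made its calls: active means activity change at or above the mean plus 3 SD of buffer wells without dofetilide, per plate; inactive means the rest.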 The list is a sample of the results.
# Target: Potassium voltage-gated channel subfamily KQT member 2 (Rattus norvegicus) (UniProt O88943)
# Assay: rat KCNQ2 channel activation by compounds alone, confirmation, counter-screen for hERG block protector project, cell-based, CHO, FluxOR thallium flux (AID 1942);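 further: normalized value minus buffer-control mean plus three SD of buffer wells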
# Conditions: CHO-KCNQ2 cells, FluxOR thallium flux fluorescence; at 10 µM; hits give high values
# Chain of Potassium voltage-gated channel subfamily KQT member 2 (Rattus norvegicus) (O88943 whole entry, looked up): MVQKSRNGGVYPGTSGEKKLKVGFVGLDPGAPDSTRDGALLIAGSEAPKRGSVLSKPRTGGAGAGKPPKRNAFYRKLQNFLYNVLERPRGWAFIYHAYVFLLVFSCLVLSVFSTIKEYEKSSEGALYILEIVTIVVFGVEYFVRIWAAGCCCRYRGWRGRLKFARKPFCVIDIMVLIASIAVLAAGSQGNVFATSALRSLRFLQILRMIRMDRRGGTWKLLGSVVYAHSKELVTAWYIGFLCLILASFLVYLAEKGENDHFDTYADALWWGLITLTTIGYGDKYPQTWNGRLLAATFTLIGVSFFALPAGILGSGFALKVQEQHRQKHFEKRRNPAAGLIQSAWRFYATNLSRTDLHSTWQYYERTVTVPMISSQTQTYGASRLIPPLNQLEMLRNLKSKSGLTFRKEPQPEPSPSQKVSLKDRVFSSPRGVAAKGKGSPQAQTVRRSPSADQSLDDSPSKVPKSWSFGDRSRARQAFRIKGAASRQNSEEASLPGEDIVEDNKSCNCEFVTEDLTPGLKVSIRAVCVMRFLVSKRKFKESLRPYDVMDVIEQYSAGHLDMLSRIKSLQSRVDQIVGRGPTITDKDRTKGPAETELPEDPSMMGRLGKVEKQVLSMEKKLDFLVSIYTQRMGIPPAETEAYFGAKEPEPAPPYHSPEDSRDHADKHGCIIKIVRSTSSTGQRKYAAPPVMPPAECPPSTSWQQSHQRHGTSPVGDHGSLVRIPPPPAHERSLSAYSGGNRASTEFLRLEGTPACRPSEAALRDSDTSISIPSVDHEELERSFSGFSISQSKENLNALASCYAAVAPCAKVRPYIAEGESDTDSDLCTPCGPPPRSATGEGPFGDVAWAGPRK
row,Compound,"activity change, less the hit threshold"
1,COCCn1c(SCC(=O)Nc2cc(C)cc(C)c2)nc2ccccc2c1=O,-17.4% (inactive)
2,COc1ccc(C(=O)NNC(=O)C(=O)Nc2cccc3ccccc23)cc1,59.1% (active)
3,S=c1[nH]nc(-c2ccccn2)n1/N=C/c1ccc(-c2ccccc2Br)o1,-12.9% (inactive)
4,Cc1cnc(NC(=O)CN2CCN(c3ccccc3F)CC2)s1,-16.9% (inactive)
5,CC1CCN(c2ccc3c(c2)S(=O)(=O)c2ccccc2C3=O)CC1,-25.4% (inactive)
6,O=C(NCc1cccc(Cl)c1)c1ccncc1,-23.6% (inactive)
7,O=C(NC(=S)NNC(=O)c1cccs1)c1ccc(Br)o1,-12.6% (inactive)
8,N=C1S/C(=C\c2ccc(-c3cccc(Cl)c3)o2)C(=O)N1c1nccs1,-9.5% (inactive)
9,O=C(OCc1ccccc1)C1=NNC2C(=O)N(c3ccc(Br)cc3)C(=O)C12 (configuration not stated),-11.1% (inactive)
10,Cc1ccc(C(=O)NC(=S)N(C)C2CCCCC2)cc1,5.4% (active)
11,Cc1ccc(/C(O)=C/C(=O)C(=O)NC23CC4CC(CC(C4)C2)C3)cc1,1.2% (active)
12,CCCCCC/C(C)=C1/SC(=S)NC1=O,71.1% (active)
13,COc1ccc(OCC(=O)NNC(=O)C(=O)Nc2ccc(C)cc2)cc1,-23.7% (inactive)
14,O=[N+]([O-])c1ccc(S(=O)(=O)Nc2ccc(S(=O)(=O)N3CCCC3)cc2)cc1,-23.3% (inactive)
15,O=C(C[n+]1ccccc1)N/N=C/c1ccc(Cl)c(Cl)c1,-28.9% (inactive)
16,CCOC(=O)Cc1csc(NC(=S)NC(=O)c2ccc(Cl)cc2)n1,-7.1% (inactive)
17,CCC(C)(C)C1CCc2c(sc(NC(=O)c3ccccc3C(=O)O)c2C#N)C1 (configuration not stated),38.4% (active)
18,CCCCC1(O)CC(C(F)(F)F)=NN1C(=O)COc1ccccc1 (configuration not stated),-22.2% (inactive)
19,N#Cc1c(-c2ccc(Cl)cc2)cc(-c2cccs2)nc1SCC(=O)O,-24.7% (inactive)
20,CCOC(=O)c1cnc(-n2nc(C)cc2C)nc1NNc1nc(-c2ccccc2)cc(-c2ccccc2)n1,-15% (inactive)
21,C[n+]1ccccc1COc1ccc(C(C)(C)C)cc1,-21.7% (inactive)
22,CCOC(=O)C1=C(c2ccccc2)NC(=O)NC1c1ccc(OC)c(OC)c1 (configuration not stated),-25.1% (inactive)
23,Cn1cc(/C=C2\SC(=O)NC2=S)c2ccccc21,-17.7% (inactive)
24,CCCCNC(=S)NC(=O)c1ccc([N+](=O)[O-])cc1,22.9% (active)
25,CC1CCCC(NC(=S)NC(=O)c2cncc(Br)c2)C1C (configuration not stated),-12% (inactive)
26,O=C(O)c1c2c(nc3ccccc13)/C(=C/c1cccc([N+](=O)[O-])c1)CCC2,-21% (inactive)
27,CC(Oc1ccc(Cl)cc1)/C(N)=N/O (configuration not stated),-19.6% (inactive)
